Pf growth 48h: inhibits P. falciparum growth in the first generation, 48 h; P. falciparum luciferase growth in erythrocytes, 48 h; Potency, µM (titrated, usually from 28.7 µM), hits mostly inhibitors; actives 5.9% (n = 310,000); AID 504832
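Growth was read as firefly luciferase luminescence after a 48 h, 37 C, 5% CO2 exposure of compounds to reporter-bearing P. falciparum cultures (0.1% parasitemia, 2% hematocrit final) in Albumax-supplemented RPMI 1640.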
Pf growth 96h: P. falciparum growth inhibition at 96 hour, primary screen for plastid delayed-death inhibitors; P. falciparum luciferase reporter growth, 96 h; actives 6.9% (n = 320,000); AID 504834; Potency, µM (titrated, usually from 28.7 µM), hits mostly inhibitors
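Infected RBCs, 2% Hct / 0.05% parasitemia final; luciferase-reporter P. falciparum; cpd 96 h, 37 C, 5% CO2; luciferase detection reagent; luminescence.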
NS1 inh: influenza NS1 inhibition; Potency, µM (titrated, usually from 46.1 µM); actives 0.4% (n = 270,000); calls by dose curve; also: actives are rising curves; nearly all actives have a fitted effect of over 50% in size
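Recovery from NS1-induced slow growth read by OD600 in budding yeast switched to galactose assay medium (pH 6.0, -URA) at 1:100 dilution. Compound 23 nl per well; the matching strain lacking NS1 serves as control.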
CHX counter: affects cycloheximide protein synthesis inhibition readout, counter-screen; cell reporter, cycloheximide protein synthesis inhibition counterscreen; actives 12% (n = 300,000); max response, %; in the data active = max response mostly above about 13%, no sharp cut-off; inactive = mostly below about 14%; also: read at 38.3 µM for the half of the compounds with a filed dose
Shiga toxin inh: Shiga toxin inhibition. inhibition, % at 38.7 µM. actives 9.2% (n = 290,000). Vero cells, Shiga toxin protein synthesis inhibition reporter; in the data active = inhibition mostly above about 28%, no sharp cut-off; inactive = mostly below about 43%
A number is an active result; i = inactive; ? = inconclusive; nt = no result shown; + = active, no number; [ ] = dose if it differs, or a comment. In the library only some 21% were active in any assay of this set; here they are far more common. Unless noted, calls follow the shape of the dose curve; as a rule, active = well fitted inhibition curve with a large enough effect; inconclusive = small, poorly fitted or top-dose-only effect, or another doubt; inactive = no such curve, though single readings can be large or run the other way.

SMILES	Pf growth 48h	Pf growth 96h	NS1 inh	CHX counter	Shiga toxin inh
O=C(Nc1ccc(Cl)cc1)C1CCCN(c2cnccn2)C1 (centres undefined)	i	?	i	24	i
COc1ccccc1OCC(=O)NCCSCc1ccc(Cl)cc1	i	i	i	i	i
CN1CCN(C(=O)c2ccccc2NC(=O)Cc2ccccc2)CC1	?	?	i	i	i
COc1ccc2oc(C(=O)NCCc3ccccc3)c(C)c2c1	i	i	nt	nt	nt
COc1ccc(C2CC(=O)c3c([nH]c(C(=O)OC(C)C)c3C)C2)cc1OC (centres undefined)	?	i	?	i	i
O=C(Cn1nnc(-c2cccs2)n1)OC1CCCCC1	i	?	i	18	i
CCOc1cc(S(=O)(=O)n2nc(C)cc2C)ccc1Br	i	i	i	i	i
O=C(COc1ccc(-n2cnnn2)cc1)Nc1cc(Cl)cc(Cl)c1	i	i	nt	nt	nt
CC(C)Cn1c(=O)c(C(=O)Nc2ccccc2S(N)(=O)=O)c(O)c2ccccc21	i	i	i	i	i
CCC(=O)Nc1sc2c(c1C#N)CC(C)(C)NC2(C)C	i	i	i	i	i
CCCNC(=O)c1oc2ccc3c(c2c1C)C=CC(C)(C)O3	i	i	i	49	76
O=c1cc2oc3cc(O)c(O)cc3c(-c3ccccc3O)c-2cc1O	4.15µM	3.7µM	i	i	i
CC(=O)O[C@H]1Cc2ccccc2N(C(N)=O)c2ccccc21	nt	nt	nt	i	i
COc1cc([N+](=O)[O-])cc(/C=C2/SC(=S)N(Cc3ccccc3)C2=O)c1O	10.4µM	i	i	i	i
CCOc1ccc2cc(C(=O)c3ccccc3)c(=O)oc2c1	i	i	i	33	+
CCOc1ccc(S(=O)(=O)O)c2cccnc12	i	i	nt	nt	nt
CC(C)(C)C(O)C(Oc1ccc(Cl)cc1)n1cncn1 (centres undefined)	?	i	i	i	i
Cc1c(C(=O)NN2CCOCC2)nn(-c2ccc(Cl)cc2Cl)c1-c1ccc(I)cc1	nt	nt	nt	i	i
O=C(CSc1nc2ccccc2c(=O)n1NC(=O)c1ccccc1)c1ccc(Cl)cc1	i	i	?	34.4	97.7
Cc1ccc(-n2c(Cn3nc(C(F)F)cc3C(F)F)n[nH]c2=S)cc1	nt	?	i	i	i
COc1ccccc1C(=O)CSc1nnc(-c2ccco2)o1	?	?	i	i	i
CC1(c2ccc([N+](=O)[O-])cc2)Nc2ccccc2S1 (centres undefined)	i[0.00184 µM]	i	i	33	65
COc1nc(-c2ccccc2)nnc1-c1ccccc1	i	i	i	41	85
Clc1cccc(CSc2nnc(-c3ccccn3)n2Cc2ccco2)c1	?	?	i	i	i
C=CCN1N=C(/C=C/c2ccccc2)CCC1=O	i	i	nt	20.2	i
SMILES	Pf growth 48h	Pf growth 96h	NS1 inh	CHX counter	Shiga toxin inh
O=Cc1ccc2c(c1)CCN2Cc1ccccc1	i	i	i	i	i
Cc1n[nH]c(=S)n1/N=C/c1ccc(OCc2ccc(Cl)cc2Cl)cc1	i	?	i	39	79
CC(=O)c1ccc(NC(=S)N2CCCC2)cc1	i	?	i	17.5	i
CC(=O)c1c(C)[nH]c(C(=O)CSc2nnc(C)s2)c1C	i	i	nt	44	92
CCc1nnc(SCC(=O)NCCC2=CCCCC2)nc1CC	i	i	i	i	i
Cc1nc(-c2ccc(C(=O)Nc3cc(S(N)(=O)=O)ccc3C)cc2)cs1	i	?	i	13.7	55.9
CCOc1ccccc1N1CCN(C(=O)c2ccc(S(=O)(=O)Nc3ccccc3)cc2)CC1	?	9.3µM	nt	nt	nt
COc1cc(/C=N/NC(=O)c2cccc(S(=O)(=O)N3CCCCC3)c2)cc(Br)c1O	i	i[5.75 µM]	nt	i	i
COc1ccc(C2CC(=O)c3sc(N)nc3C2)cc1 (centres undefined)	2.9µM	2.6µM	i	i	i
O=C(CS(=O)Cc1ccccc1Cl)Nc1ccccc1Cl (centres undefined)	i	i	i	i	i
Oc1ccc(/C=N/N2CCOCC2)c(O)c1O	i	i	nt	i	i
COc1ccc(S(=O)(=O)N(C)CC(=O)Nc2ccc3c(c2)OCO3)cc1	i	nt	i	i	i
CCOC(=O)C1(Cc2ccc(Cl)cc2)CCN(Cc2ccon2)CC1	i	?	i	i	i
CN(Cc1ccccc1)c1oc(COc2ccccc2F)nc1C#N	nt	i	i	i	89
COc1ccc(Cc2nnc(NC(=O)c3cccs3)s2)cc1OC	i	i	nt	i	i
Cc1cccc(C)c1NC(=O)COC(=O)CN1C(=O)C2CCCCC2C1=O (centres undefined)	i	i	nt	nt	nt
COc1ccc(/C=C/C(=O)c2ccc(NC3=NCCCS3)cc2)cc1OC	?	?	nt	i	i
Cc1csc(N/N=C/c2ccc(O)c([N+](=O)[O-])c2)n1	nt	?	i	i	i
CC(=O)Oc1ccc(-c2cccc(C(=O)Oc3ccccc3)c2)cc1	i	nt	i	i	i
O=C(/C=C/c1cccs1)Nc1nncs1	i	i	i	34	54
CN(C)c1ccc(/C=N/NC(=O)CCC(=O)NCc2ccccc2)cc1	i	i	i	i	i
O=C(NCC1CCCO1)C(Cc1ccccc1)N1C(=O)C2C3C=CC(C4CC34)C2C1=O (centres undefined)	i	?	i	i	i
Fc1cccc(NC(=S)NNc2ccccc2)c1	?	i	i	34	45
CCNc1nc(SCC(=O)OC)nc(N2CCOCC2)n1	i	i	i	i	i
O=C(Nc1ccncc1)Nc1ccc(F)cc1F	9.3µM	i	i	27	54
SMILES	Pf growth 48h	Pf growth 96h	NS1 inh	CHX counter	Shiga toxin inh
O=C(CCc1nnc(-c2ccc(-c3ccccc3)cc2)o1)N1CCCCC1	?	i	i	48.9	68.5
O=C(COc1ccccc1)N1CCN(c2nnc(-c3ccccc3)c3ccccc23)CC1	?	10µM	i	i	i
CS(=O)(=O)Nc1cccc(-c2cnc3ccccc3n2)c1	i	i	i	37	85
COc1ccc(NC(=O)CSc2nc(N)c3cc4c(nc3n2)CCCC4)cc1	i	i	?	47.2	60.6
CC1(C(=O)O)CCC(C(=O)Nc2ccc(S(N)(=O)=O)cc2)C1(C)C (centres undefined)	nt	i	i	i	i
CCCCCC(=O)N/N=C/c1ccc(N(C)C)cc1	i	i	i	18	i
Cc1noc(C)c1CSCC(=O)Nc1nc(-c2ccc(F)c(F)c2)cs1	10µM	?	nt	nt	nt
CCOC(=O)c1sc(NC(=O)c2ccc(C)o2)nc1C	nt	i	i	28	43
Cc1ccc(-n2c(C)c(C)c3c(NCCCO)ncnc32)cc1	i	i	i	45	120
CN(C)c1nc(NCc2ccccc2)nc(SCC(=O)Nc2ccc(Cl)c(Cl)c2)n1	10.4µM	11.7µM	i	i	i
CCn1c(-c2cccnc2)n[nH]c1=S	?	i	i	i	i
CCCN1C(=O)/C(=C/c2ccc(C)s2)SC1=Nc1ccc(OC)cc1	i	?	i	i	i

Screens (PubChem BioAssay)
